Where “and” joins values, the source holds several entries; their conditions need not be identical. Equal entries are not always repeated. Results filed as inconclusive are left out. Calls of active or inactive are those of the source. Unless noted, the call rests on the fitted dose curve; in most records, active means well fitted curve in the direction sought with a large enough effect; inconclusive means small, poorly fitted or top-dose-only effect, or another doubt; inactive means no such curve, though single readings can be large; an effect the other way counts as inactive or inconclusive.
What was measured:
[1] = Cell Viability - HUV-EC-C (AID 542); details: HUV-EC-C endothelial cell viability, qHTS; series mostly up to 92.2 µM;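 further: cells exposed to compound for 40 hours; nearly all actives have a fitted effect of over 35% in size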; further: potency means the concentration at half of the fitted maximal effect
Summary of the method: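 CellTiter-Glo luminescence measured ATP loss in HUV-EC-C cells (1000/well) after 40 hr compound exposure at 37 °C, in complete culture medium. Concentration-response data were Hill-fitted to give AC50.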

[2] = Cellular Toxicity (caspase-3) HepG2 (AID 654); details: HepG2 caspase-3 activation, luminescence; series mostly up to 92.2 µM;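 further: cells exposed to compound for 16 hours before reading; 0% = DMSO alone and 100% = caspase signal from 100 µM tamoxifen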
Summary of the method: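 Caspase 3/7 activation is measured as a luminescence increase (aminoluciferin substrate) after 16 h compound exposure of human hepatocarcinoma HepG2 cells. AC50 values are Hill fits, scaled between DMSO baseline and 100 uM tamoxifen stimulation.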

[3] = Cellular Toxicity (caspase-3) HUV-EC-C (AID 656); details: HUV-EC-C cells, caspase-3 activation (apoptosis); series mostly up to 92.2 µM
Summary of the method: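 HUV-EC-C cells (1000/well) in complete medium, compound-treated 16 h at 37 °C; caspase-3/7 activity read by Caspase-Glo 3/7 luminescence. Normalized to DMSO (basal) and 100 uM tamoxifen (100%); AC50 from Hill-equation concentration-response fits.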

[4] = Cellular Toxicity (caspase-3) MRC-5 (AID 659); details: MRC-5 cells, luminescence, normalized: DMSO 0%, 10 µM staurosporine 100%; series mostly up to 91.7 µM
Summary of the method: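 Luminescent Caspase-Glo 3/7 read-out (1 h, room temperature) after a 16 h, 37 °C compound exposure of MRC-5 lung fibroblasts at 1500 cells/well. Concentration-response AC50 from Hill equation; 0% DMSO, 100% 10 uM staurosporine.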

[5] = Cellular Toxicity (caspase-3) Mesangial (AID 660); details: mesangial cells, normalized: DMSO 0%, 100 µM tamoxifen 100%; series mostly up to 91.7 µM;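 further: cells exposed to compound for 16 h before the caspase read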
Summary of the method: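 Caspase 3/7 activation measured by Caspase-Glo 3/7 luminescence (20 min, room temperature) following 16 h exposure of mesangial cells (1000/well); AC50 from Hill-equation fit, normalized to DMSO and 100 uM tamoxifen.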

[6] = Cellular Toxicity (caspase-3) SK-N-SH (AID 661); details: SK-N-SH caspase-3 activation, qHTS, DMSO as zero, staurosporine as full; series mostly up to 91.7 µM
Summary of the method: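 Caspase 3/7 activation was read by luminogenic substrate cleavage after 16 hour treatment of SK-N-SH cells. Signal was scaled between DMSO and 10 uM staurosporine, and concentration-response data were fitted with the Hill equation for AC50.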

[7] = Cellular Toxicity (caspase-3) H-4-II-E (AID 663); details: H-4-II-E rat hepatoma; Potency: caspase-3 activation; series mostly up to 92.2 µM;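 further: cells exposed to compound for 16 hr before readout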
Summary of the method: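 Caspase 3/7 activation measured by luminescent aminoluciferin substrate cleavage after 16 hr compound treatment of H-4-II-E cells in complete medium. Increase normalized between DMSO (basal) and 100 uM tamoxifen (100%); Hill-equation AC50 from concentration-response.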

[8] = Cellular Toxicity (caspase-3) N2a (AID 665); details: N2a cells, luminescence, normalized: DMSO 0%, 10 µM staurosporine 100%; series mostly up to 92.2 µM;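 further: compound exposure lasted 16 h at 37 °C before readout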
Summary of the method: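 Caspase-3/7 activation measured as luminescence from Caspase-Glo reagent (1 h, room temperature) after 16 h compound exposure of mouse N2a cells. AC50 values from Hill-equation concentration-response, scaled between DMSO and 10 uM staurosporine.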

[9] = Cellular Toxicity (caspase-3) NIH 3T3 (AID 666); details: NIH 3T3 caspase-3 activation, apoptosis/toxicity, 0% DMSO, 100% is 100 µM tamoxifen; series mostly up to 92.2 µM;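 further: 0% = DMSO basal and 100% = 100 µM tamoxifen stimulation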
Summary of the method: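 Caspase-Glo 3/7 luminescence reported caspase activation in 1000 NIH 3T3 cells/well after 16 h compound exposure at 37 C. DMSO set basal and 100 uM tamoxifen set 100% stimulation; concentration-response modeled with the Hill equation for AC50.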

[10] = Cellular Toxicity (caspase-3) Renal Proximal Tubule (AID 667); details: renal proximal tubule cells, primary cells freshly taken from rat; Potency: caspase-3 activation; series mostly up to 91.7 µM;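 further: cells exposed to compound for 16 hours at 37 °C before detection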
Summary of the method: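 Freshly isolated primary rat kidney proximal tubule cells, 1000/well, treated 16 hr at 37 °C, then Caspase-Glo 3/7 luminescence after 1 hr. Normalized to DMSO and 10 uM staurosporine; AC50 from Hill fit.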

[11] = MultiTox-Fluor Cytotoxicity Assay - LYMP1-003 - Dead Cells (AID 961); details: LYMP1-003 lymphoblastoid cells, dead-cell protease fluorescence; series mostly up to 92.2 µM; further: nearly all actives have a fitted effect of over 70% in size; further: potency means the concentration at half of the fitted maximal effect
Summary of the method: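 LYMP1-003 lymphoblastoid, 2500 cells/well, 5 hr settle then 16 hr cpd at 37 C; MultiTox-Fluor reagent 60 min RT; Ex/Em 485/520 dead-cell signal; norm. DMSO = 0%, 15 uM tetraoctylammonium bromide = 100%; Hill AC50.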

[12] = MultiTox-Fluor Cytotoxicity Assay - LYMP1-003 - Live Cells (AID 962); details: LYMP1-003 lymphoblastoid cells, MultiTox-Fluor live-cell protease fluorescence; series mostly up to 92.2 µM; further: potency means the concentration at half of the fitted maximal effect
Summary of the method: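 Live-cell protease activity (GF-AFC substrate, 405/510 nm, 60 min at room temperature) after 16 h, 37 C compound exposure of human lymphoblastoid LYMP1-003 cells; concentration-response fitted to the Hill equation for AC50.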

[13] = Cell Viability - LYMP1-003 - Assay at 24 hr (AID 963); details: LYMP1-003 lymphoblastoid cell viability; series mostly up to 92.2 µM;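 further: plate controls were DMSO only for no effect and tetraoctylammonium bromide positive control for full effect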
Summary of the method: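 Concentration-response qHTS: ATP loss measured by CellTiter-Glo luminescence after 24 h compound exposure at 37 C. Cells were LYMP1-003 human lymphoblastoid, 2500 per well. AC50 derived via standard Hill equation modeling.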

[14] = qHTS Assay for Identification of Small Molecule Inducers of Hypoxia Response (AID 2120; active means well fitted curve in the direction sought with a large enough effect in the signal ratio, with a control signal flat, not every such curve was filed as active; the % refers to the signal ratio; further: 0% is about no effect); details: hypoxia response reporter cells, beta-lactamase ratio readout; series mostly up to 104 µM
Summary of the method: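 Reporter induction read as the CCF4 blue/green (460nm/530nm) emission ratio after 2.5 h dye loading at room temperature. ME-180 HRE-beta-lactamase cells received titrated compounds for 17 h at 37 degrees Celsius; AC50 values derived.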

[15] = molecular target: Peroxisome proliferator-activated receptor alpha (Homo sapiens) (UniProt Q07869); assay: qHTS assay for small molecule agonists of the peroxisome proliferator-activated receptor alpha (PPARalpha) signaling pathway (AID 651778); details: PathHunter PPARalpha complementation, chemiluminescence, 6 h; max response: hits give high values; further: % of control where 0% means no effect
Summary of the method: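 Chemiluminescence from complemented enzyme reported PPARalpha activation in cells after 6 hr of compound treatment at 37 C. The detection reagent was incubated for 60 min at room temperature, and compounds were scored as agonists.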

[16] = qHTS assay for cell viability of the p53RE-bla HCT-116 cell line (AID 743292); details: p53RE-bla HCT-116 viability, ATP luminescence, 16 h; series mostly up to 95 µM; further: nearly all actives have a fitted effect of over 55% in size; further: potency means the concentration at half of the fitted maximal effect
Summary of the method: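 ATP-based luminescence, 16 h compound exposure at 37 C, p53RE-bla HCT-116 cells at 4,000/well.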

[17] = Cell Viability - MRC5 (AID 434; calls by dose curve;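 further: potency means the concentration at half of the fitted maximal effect; cells exposed to compound for 40 hours at 37 °C; potency reflects cytotoxicity seen as loss of intracellular ATP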); details: MRC5 lung fibroblast viability, qHTS
Summary of the method: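 AC50 values come from Hill-equation fits of intracellular ATP loss, measured by CellTiter-Glo luminescence. Normal lung fibroblasts (MRC5) had 40 hr compound treatment at 37 C, normalized between DMSO and 100 uM tamoxifen.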

[18] = Cellular Toxicity (caspase-3) SHSY5Y (AID 657); details: SH-SY5Y caspase-3 activation; series mostly up to 91.7 µM
Summary of the method: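 SH-SY5Y human neuroblastoma cells, 1500/well, exposed to compound for 16 hours at 37 °C in complete medium. Caspase-3/7 activity read by Caspase-Glo luminescence after 1 hr at room temperature, normalized to DMSO and 10 uM staurosporine; AC50 from Hill fit.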

[19] = MultiTox-Fluor Cytotoxicity Assay - LYMP1-001 - Dead Cells (AID 946); details: LYMP1-001 lymphoblastoid cells, dead-cell protease fluorescence; series mostly up to 92.2 µM
Summary of the method: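 Seed 2500 LYMP1-001 cells/well, incubate 5 hr at 37 C; add compound, 16 hr at 37 C; add MultiTox-Fluor reagent, 60 min RT; read dead-cell fluorescence Ex/Em=485/520. Normalize to DMSO and 15 uM tetraoctylammonium bromide.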

[20] = qHTS assay for small molecule agonists of the antioxidant response element (ARE) signaling pathway measured by Nrf2-dependant transcriptional activity - cell viability counter screen (AID 720653; active means well fitted curve in the direction sought with a large enough effect in the repeat runs; an effect the other way counts as inactive or inconclusive; further: on the % scale 0 is the no-effect control and ±100 the full control effect); details: ARE-bla HepG2 viability, CellTiter-Glo ATP luminescence, 16 h; max response: hits give low values
Summary of the method: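 Cytotoxicity counter screen: intracellular ATP quantified by CellTiter-Glo luminescence in the same ARE-bla HepG2 plates, after 16 h compound exposure and a 2 h beta-lactamase substrate step.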

Peroxisome proliferator-activated receptor alpha (Homo sapiens), sequence (Q07869 whole entry, looked up): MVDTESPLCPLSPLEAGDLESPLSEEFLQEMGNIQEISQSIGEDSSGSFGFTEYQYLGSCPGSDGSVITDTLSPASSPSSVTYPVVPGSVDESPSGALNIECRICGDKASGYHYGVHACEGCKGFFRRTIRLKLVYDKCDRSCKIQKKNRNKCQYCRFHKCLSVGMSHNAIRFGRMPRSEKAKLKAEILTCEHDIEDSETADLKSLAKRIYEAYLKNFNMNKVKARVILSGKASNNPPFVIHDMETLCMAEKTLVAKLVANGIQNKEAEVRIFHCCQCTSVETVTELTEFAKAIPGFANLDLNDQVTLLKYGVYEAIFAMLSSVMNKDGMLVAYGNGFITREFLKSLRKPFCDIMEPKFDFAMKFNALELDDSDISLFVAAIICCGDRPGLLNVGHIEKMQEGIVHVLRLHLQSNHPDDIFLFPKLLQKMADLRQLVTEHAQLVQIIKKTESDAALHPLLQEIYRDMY

CCN(CC)c1ccc(N)cc1
inactive: Potency [1] | Potency [2] | Potency [3] | outcome [4] | outcome [5] | outcome [6] | Potency [7] | outcome [8] | outcome [9] | Potency [10] | Potency [11] | Potency [12] | Potency [13] | Potency [14] | max response [15] -0.774% | Potency [16]

Clc1nc2ccccc2nc1Cl
inactive: Potency [17] > 92 µM | Potency [1] | Potency [2] | Potency [3] | Potency [18] | outcome [4] | outcome [5] | outcome [6] | Potency [7] | outcome [8] | outcome [9] | Potency [10] | Potency [19] | Potency [11] | Potency [12] | Potency [13] | Potency [14] | max response [15] 0.306% | max response [20] 0.874% | Potency [16]

Oc1cc2c(cc1O)[C@H]1c3ccc(O)c(O)c3OC[C@@]1(O)C2
inactive: Potency [17] > 92 µM | Potency [2] | Potency [3] | Potency [18] | outcome [4] | outcome [5] | outcome [6] | Potency [7] | outcome [8] | outcome [9] | Potency [10] | Potency [14] | max response [15] -1.65% | max response [20] -29.6%
active: Potency [12] 50.1 µM

Cc1c(C(=O)O)c(O)cc2c1C(=O)c1c(O)c([C@H]3O[C@H](CO)[C@@H](O)[C@H](O)[C@H]3O)c(O)c(O)c1C2=O
active: Potency [1] 31.6 µM | Potency [16] 44.7 µM
inactive: Potency [2] | Potency [3] | Potency [18] | outcome [4] | outcome [5] | outcome [6] | Potency [7] | outcome [8] | outcome [9] | Potency [10] | Potency [19] | Potency [11] | Potency [12] | Potency [14] | max response [15] -8.63%

C=CC(=O)OCCCCCCOC(=O)C=C
inactive: Potency [17] > 92 µM | Potency [1] | Potency [2] | Potency [3] | Potency [18] | outcome [4] | outcome [5] | outcome [8] | outcome [9] | Potency [10] | Potency [14] | max response [15] 0.65% and -0.822% | max response [20] -16.8% and -7.99% | Potency [16]
active: Potency [11] 31.6 µM | Potency [12] 50.1 µM

c1ccc(Nc2cccc3ccccc23)cc1
inactive: Potency [17] > 92 µM | Potency [1] | Potency [2] | Potency [3] | Potency [18] | outcome [4] | outcome [5] | outcome [6] | Potency [7] | outcome [8] | outcome [9] | Potency [10] | Potency [19] | Potency [11] | Potency [12] | Potency [13] | Potency [14] | max response [20] -11.3% and -26.9% | Potency [16]

Oc1cc(Cl)cc(Cl)c1Cl
inactive: Potency [17] > 92 µM | Potency [1] | Potency [2] | Potency [3] | Potency [18] | outcome [4] | outcome [5] | outcome [6] | Potency [7] | outcome [8] | outcome [9] | Potency [10] | Potency [19] | Potency [11] | Potency [12] | Potency [13] | Potency [14] | max response [15] 6.36% | max response [20] -7.11% | Potency [16]
